Results on 68 sequences are retold here after PubChem BioAssay AID1508600 (Functional Genomics Laboratory (NCATS/FGL), 2020).

In all, about 53,000 sequences went through this assay and about 3,700 (7%) were called active.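 Rule for the calls: active = gene knockdowns whose robust z-score for IL-1 alpha signal is at least 2 or at most -2, so actives lie on both sides; inactive = the rest.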 This excerpt belongs to a sample that is enriched for actives.

The experiment can be described thus: Components of the Cytosolic LPS Sensing Pathway: Gene Identification via Genome-wide siRNA Screen.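 Note: robust z of the log signal after scaling to non-targeting control siRNA wells of the plate.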 To be noted: RAW264.7 macrophages, IL-1a HTRF, actives lie on both sides, screened at 100 nM (by protocol), cells primed 5 h with Pam3CSK4 first. The method, boiled down:
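IL-1a HTRF of supernatants after 24 hour LipidA transfection of Pam3CSK4-primed (5 hours) RAW264.7 cells, 48h post-siRNA transfection (100 nM). Scores: percent of plate negative-control median, then log-based robust z-score.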
Regarding GCACACUGAUGAACUUACCTT against Ston2, the z-score is 2.55 (active).

With CCGACGAUUCCUGAAGCUATT against Tada3, the z-score is -0.275 (inactive). For GGUAUUUUUCAUGGCUCUCTT against Olfr305 the value was -0.0328 (inactive); for GGAGAUAACAGAUCUGUUUTT against Fam114a2, -0.843 (inactive). For GGAAAGCUUGGACAUUAAGTT against Rps6kc1, the z-score was -0.0887 (inactive). For GGACAAAAGACAAUCGAGATT against Parp2 the value was -0.273 (inactive); for CCAUUCCAUGUCGAUGUCUTT against Prm2, -2.08 (active). Take GGACUCAUAUCCUUACAUATT against AI854703: the z-score is -0.0584 (inactive). For GGUGAGACAGAUAAAGUUCTT against Olfr1124 the value was 1.15 (inactive); for CGAAUGAAAGAAUACCGUGTT against Dnajc6, 0.0901 (inactive); for UGUUGUUUUACCUGUGCCUTT against Gm10283, -1.14 (inactive). Turning to GGACAGCUGUUUCAAUUCUTT against Il1rap, the z-score was -0.162 (inactive). For GCAAACCUUCGGUCUUGCCTT against Cd5l the value was -0.364 (inactive). With GCAUAGCAGAGAUGAUUCUTT against Trip12, the z-score was 2.15 (active). Take “GGAUGUUUGGACAUCAUUUTT against 2610002M06Rik”: the z-score was 0.204 (inactive). Regarding GGAUAGAUUUUAGGUAUUGTT against Htr5b, the z-score is -0.475 (inactive).

“GGCCACCAUUUCUGAAAUCTT against Tecr”: the z-score is 0.714 (inactive).

Regarding GCUAGUUAAUGGUAACAUATT against Sult1d1, the z-score is -1.68 (inactive). As to GGGAGCCAUUUUUACAGACTT against Ffar4, the z-score was 0.405 (inactive). For GGGAGUUGGUGGAAUGCUUTT against Ech1 the value was -0.221 (inactive). As to GGCUUUACGAGGAAAAAGGTT against Pex1, the z-score was 2.09 (active). Under GGAGGAAACACAUCAUUUGTT against Tmem131 stands 1.15 (inactive); under “GGGAAGCAGAAAUGAGAAATT against Pdcd5”, 0.135 (inactive); under GGAAGACCAGCAGUUAAGATT against Grb10, -1.56 (inactive). Take CGUGAACGUAGAGUUUUCUTT against Fcrl5: the z-score is 3.59 (active). Take CGUAUUAUCUGAGUGAACATT against Fth1: the z-score is -0.974 (inactive).

For the sequence GGUUCUAAUAAAAAUCGGUTT against Pcdhb1, the z-score was 0.659 (inactive).

For GGAGGCAUACAUGACAAAATT against Cop1, the z-score is 0.953 (inactive). For the sequence GCGUGGCUGUCAUGUAUUUTT against Olfr231, the z-score is 0.247 (inactive).

For the sequence GGAAGUAGAGCUUCAAAUGTT against Cdkl2, the z-score is 2.8 (active). Turning to GUUCCUGCUGAUCAAGGACTT against Nsmce3, the z-score was 0.2 (inactive). Under GCUUAUGCCAGUCUGUCAUTT against Hax1 stands -0.206 (inactive); under GCCAAUGAAAACCUUUUGCTT against Parp9, -0.736 (inactive). Turning to GGAAAAAGUGCAUUUAUGUTT against Prpf40a, the z-score is -1.16 (inactive). GCUCGAUGUGAACUGCUAGTT against Ankrd9: the z-score was 2.12 (active). In the case of GGCAUCUUGGAGGAUUUGCTT against Cyrib, the z-score is 0.719 (inactive). Under GGAGAAGAAGGUUCUUGCCTT against Hoxb13 stands -1.03 (inactive). Under CCUCCAGAGUAUUGUCUAGTT against Ppfia3 stands 1.26 (inactive).

In the case of GGUGAAACGGGAUGUUAACTT against Ppargc1b, the z-score is -0.102 (inactive). For GGAGUAGGAACAAAAAUUGTT against Polb the value was -0.153 (inactive); for GGAUUCACCUGUUAUCUUUTT against Tapbpl, 0.303 (inactive); for GAAACUUUGAGUCCUCCAGTT against Dop1b, 3.22 (active). Consider GGUAGUUAAUCAGUGUAAATT against Rps6kb1, for which the z-score is 1.1 (inactive). UGGGCCUUGUAGGCUUCAUTT against Rell2: the z-score was 2.3 (active). Under GCUUUGAUUUAUGAGGUCATT against Ttc30a1 stands 0.251 (inactive); under GCUAAACUUAAGUCCAUCATT against Supt7l, -0.592 (inactive); under GGAUCUGGUGACAAACGUATT against Cabyr, 2.04 (active).

For CCUACCCAAACCUACUAAATT against Gpt2, the z-score is -0.168 (inactive). Consider GGUCAGUAUCAGAAUGAUCTT against Rft1, for which the z-score was -0.831 (inactive). Under GCGACUUUAGCUAAACAUGTT against Kcns2 stands 1.79 (inactive). Under GCCUGUGAUCUUUUGUAUCTT against Olfr835 stands -0.726 (inactive); under GCAACAAGUGUUGGACUCATT against Tob2, -2.04 (active); under GGCUAAGACCAAAACUUUATT against Cyp4f13, 0.772 (inactive). As for CCAUAUGGCUUAUCUUAUUTT against Adam5, the z-score is 0.138 (inactive).

In the case of GGGUCAAGGUAGUAGUACCTT against Tob1, the z-score was 0.275 (inactive). For GGUGUUUGUUCGGAAGCUCTT against Pes1 the value was -0.345 (inactive); for GCAGAGGGUUUUCCAAGCGTT against Ddx4, -0.631 (inactive); for GCCAACUACGUAUAUACAUTT against 4921511C20Rik, 2.41 (active). For GGCCUAAACCCUUUCAUCUTT against V1rb6 the value was -0.0202 (inactive). For GGAUAUCCAAGUAAGGUGUTT against Mrpl9 the value was -0.504 (inactive); for “GUUGACUGUACCCGAUACATT against Mxd3”, -0.0552 (inactive); for GGAAAGCUUCAAAAUGGUGTT against Foxj2, -1.26 (inactive). GGCUGUGGAUUUCUCUCUGTT against Kng1: the z-score was -0.334 (inactive). Under GGGCUGUUAUUUCAAGAAATT against Galnt13 stands -0.173 (inactive); under GGAGUUUCUACGUGUAUGCTT against Tpra1, -0.161 (inactive). Under CCUGUGAAAUACCAGCGUGTT against Rsl24d1 stands 2.05 (active); under GCACACCUAUGUCCACUCUTT against Aars, -0.923 (inactive). Take GCCUUCAUUAUUUUAAUGCTT against Ilf3: the z-score was 0.0185 (inactive).
